Measured values taken from PubChem BioAssay AID2132 (NMMLSC, 2009).
The source made the active and inactive calls.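 The calls were made as follows: active = inhibition above 20%; inactive = the rest.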 Peptide text beside a SMILES is read from it. * marks the point of attachment. Cbz = O=C(OCc1ccccc1)*

Assay: inhibition of 26S proteasome fluorogenic peptide cleavage, counter-screen for 26S proteasome disassembly project, biochemical, fluorogenic peptides, secondary (AID 2132)
Settings: yeast 26S proteasome, fluorogenic peptide cleavage rate; with Ac-RLR-amc; at 100 µM; hits give high values

| Compound | inhibition |
| --- | --- |
| CC(C)C[C@@H](C=O)NC(=O)[C@H](CC(C)C)NC(=O)[C@H](CC(C)C)NC(=O)OCc1ccccc1 (Cbz-Leu-Leu-Leu-aldehyde) | 5% (inactive) |
| CC(=O)N1C(=O)C(=C2C=C(C)OC(C)=C2)c2ccccc21 | 20% (inactive) |
